Article PMC7862700, “An all-to-all approach to the identification of sequence-specific readers for epigenetic DNA modifications on cytosine”

Assays:
Experiment in all cases: DAPPL (digital affinity profiling via proximity ligation, sequencing); 10 mM Tris-HCl pH 7.5, 50 mM NaCl, 1 mM DTT, 4% glycerol, room temperature, 30 min; GST-TFs on glutathione beads, 16-mer random dsDNA library, 0.1% formaldehyde crosslink after washing; high values mean tight binding
Conditions in all cases: protein: recombinant; tags: N-terminal GST; dsDNA, one strand shown
ETV1 = ETV1 (Homo sapiens, UniProt P50549 1-477)
Summary of the method: (§1)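 Human transcription factors were made in yeast as GST fusions, captured on glutathione beads and barcoded with DNA. With a tag-only sample included, the pool was incubated with 200 nmole of a random double-stranded 16-mer DNA library in Tris/NaCl/DTT/glycerol buffer at room temperature for 30 min, then crosslinked with 0.1% formaldehyde after washing, ligated by proximity, amplified and sequenced. For binding signal, each hexamer's read frequency for a factor is divided by its frequency for the tag-only sample.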

ERF = target: T1, ERF (Homo sapiens, UniProt P50548 1-548)
T1 sequence: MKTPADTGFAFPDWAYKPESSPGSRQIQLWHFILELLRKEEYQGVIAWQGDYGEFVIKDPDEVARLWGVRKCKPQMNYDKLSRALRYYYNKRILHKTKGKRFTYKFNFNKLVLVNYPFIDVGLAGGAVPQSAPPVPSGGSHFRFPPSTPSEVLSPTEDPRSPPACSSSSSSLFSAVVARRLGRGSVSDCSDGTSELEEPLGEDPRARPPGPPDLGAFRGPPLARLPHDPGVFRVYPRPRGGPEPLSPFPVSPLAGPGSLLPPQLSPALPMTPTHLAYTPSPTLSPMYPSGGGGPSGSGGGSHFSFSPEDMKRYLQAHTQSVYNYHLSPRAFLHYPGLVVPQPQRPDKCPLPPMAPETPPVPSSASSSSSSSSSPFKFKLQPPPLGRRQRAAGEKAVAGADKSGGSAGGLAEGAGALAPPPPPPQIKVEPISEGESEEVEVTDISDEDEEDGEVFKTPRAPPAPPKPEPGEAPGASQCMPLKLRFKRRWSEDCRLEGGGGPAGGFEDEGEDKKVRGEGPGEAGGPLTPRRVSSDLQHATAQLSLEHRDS
Summary of the method: as §1

ETV3L = target: T2, ETV3L (Homo sapiens, UniProt Q6ZN32 1-361)
T2 sequence: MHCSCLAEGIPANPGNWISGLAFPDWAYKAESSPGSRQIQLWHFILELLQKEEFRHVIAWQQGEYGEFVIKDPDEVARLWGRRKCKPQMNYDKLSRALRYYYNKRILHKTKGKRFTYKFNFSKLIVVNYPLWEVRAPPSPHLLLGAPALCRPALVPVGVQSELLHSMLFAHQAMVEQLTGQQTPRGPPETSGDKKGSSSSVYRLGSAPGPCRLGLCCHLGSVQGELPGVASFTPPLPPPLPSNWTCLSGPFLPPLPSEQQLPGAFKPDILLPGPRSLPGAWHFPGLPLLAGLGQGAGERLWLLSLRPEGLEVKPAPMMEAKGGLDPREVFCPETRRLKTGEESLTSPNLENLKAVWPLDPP
Summary of the method: as §1

ETS2 = target: T3, ETS2 (Homo sapiens, UniProt P15036 1-469)
T3 sequence: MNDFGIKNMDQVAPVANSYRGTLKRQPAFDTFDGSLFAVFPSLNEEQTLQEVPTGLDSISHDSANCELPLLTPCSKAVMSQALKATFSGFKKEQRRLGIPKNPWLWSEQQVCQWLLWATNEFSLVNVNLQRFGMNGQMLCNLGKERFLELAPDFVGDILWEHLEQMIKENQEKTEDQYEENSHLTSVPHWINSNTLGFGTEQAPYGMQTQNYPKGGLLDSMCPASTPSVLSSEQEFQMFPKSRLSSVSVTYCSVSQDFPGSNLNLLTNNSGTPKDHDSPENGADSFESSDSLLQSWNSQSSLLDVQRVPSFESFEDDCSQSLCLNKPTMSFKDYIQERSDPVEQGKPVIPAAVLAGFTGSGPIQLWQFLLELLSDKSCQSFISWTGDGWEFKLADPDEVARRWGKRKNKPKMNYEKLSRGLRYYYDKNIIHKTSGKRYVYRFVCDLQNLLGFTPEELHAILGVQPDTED
Summary of the method: as §1

SPDEF = target: T4, SPDEF (Homo sapiens, UniProt O95238 1-335)
T4 sequence: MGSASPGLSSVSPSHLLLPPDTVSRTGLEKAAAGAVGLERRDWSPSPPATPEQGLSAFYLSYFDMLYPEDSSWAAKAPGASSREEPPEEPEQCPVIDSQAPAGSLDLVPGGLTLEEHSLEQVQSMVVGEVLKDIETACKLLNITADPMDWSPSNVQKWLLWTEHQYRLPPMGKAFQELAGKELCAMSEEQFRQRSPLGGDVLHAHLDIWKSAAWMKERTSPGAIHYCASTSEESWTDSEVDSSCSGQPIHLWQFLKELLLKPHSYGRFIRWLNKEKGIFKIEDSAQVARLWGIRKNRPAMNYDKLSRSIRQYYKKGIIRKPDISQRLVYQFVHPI
Summary of the method: as §1

ETV7 = target: T5, ETV7 (Homo sapiens, UniProt Q9Y603 1-341)
T5 sequence: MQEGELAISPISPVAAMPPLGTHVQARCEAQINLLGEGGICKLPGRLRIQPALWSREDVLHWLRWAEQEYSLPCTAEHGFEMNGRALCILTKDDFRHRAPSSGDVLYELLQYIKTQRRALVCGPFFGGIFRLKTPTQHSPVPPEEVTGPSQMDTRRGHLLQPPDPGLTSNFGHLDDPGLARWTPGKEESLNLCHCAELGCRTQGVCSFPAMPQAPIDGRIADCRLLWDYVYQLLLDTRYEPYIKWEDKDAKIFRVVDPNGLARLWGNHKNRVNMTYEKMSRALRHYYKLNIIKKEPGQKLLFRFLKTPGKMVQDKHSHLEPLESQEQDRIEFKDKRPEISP
Summary of the method: as §1

ELF5 = target: T6, ELF5 (Homo sapiens, UniProt Q9UKW6-2 1-255)
T6 sequence: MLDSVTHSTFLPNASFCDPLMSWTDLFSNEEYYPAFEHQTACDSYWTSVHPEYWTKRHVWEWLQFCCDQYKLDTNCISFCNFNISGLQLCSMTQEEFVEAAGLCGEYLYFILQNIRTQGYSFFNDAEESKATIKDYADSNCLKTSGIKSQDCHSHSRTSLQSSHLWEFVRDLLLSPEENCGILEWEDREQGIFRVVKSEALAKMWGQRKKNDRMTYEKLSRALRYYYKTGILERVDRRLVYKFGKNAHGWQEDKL
Summary of the method: as §1

ETV3 = target: T7, ETV3 (Homo sapiens, UniProt P41162-2 1-143)
T7 sequence: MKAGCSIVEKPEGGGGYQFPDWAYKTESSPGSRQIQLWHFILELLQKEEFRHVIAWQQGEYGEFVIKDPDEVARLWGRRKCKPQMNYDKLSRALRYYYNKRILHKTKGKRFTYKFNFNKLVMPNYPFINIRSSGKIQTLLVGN
Summary of the method: as §1

ETV6 = ETV6 (Homo sapiens, UniProt P41212 1-452)
Summary of the method: as §1

Sequence of ETV6 (P41212 whole entry): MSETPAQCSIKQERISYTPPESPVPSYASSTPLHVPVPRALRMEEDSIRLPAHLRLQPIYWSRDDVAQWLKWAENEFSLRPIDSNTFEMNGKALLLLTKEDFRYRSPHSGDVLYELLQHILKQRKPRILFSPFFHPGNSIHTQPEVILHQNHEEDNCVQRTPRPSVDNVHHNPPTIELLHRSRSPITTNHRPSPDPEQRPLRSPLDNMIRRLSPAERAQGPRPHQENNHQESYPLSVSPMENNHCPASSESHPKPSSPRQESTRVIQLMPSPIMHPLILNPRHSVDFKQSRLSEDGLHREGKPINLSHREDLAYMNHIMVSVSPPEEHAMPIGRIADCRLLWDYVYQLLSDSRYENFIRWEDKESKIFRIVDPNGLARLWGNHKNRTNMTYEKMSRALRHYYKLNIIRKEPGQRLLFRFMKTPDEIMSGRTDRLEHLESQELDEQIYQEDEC
Sequence of ETV1 (P50549 whole entry, the tested form may be a part): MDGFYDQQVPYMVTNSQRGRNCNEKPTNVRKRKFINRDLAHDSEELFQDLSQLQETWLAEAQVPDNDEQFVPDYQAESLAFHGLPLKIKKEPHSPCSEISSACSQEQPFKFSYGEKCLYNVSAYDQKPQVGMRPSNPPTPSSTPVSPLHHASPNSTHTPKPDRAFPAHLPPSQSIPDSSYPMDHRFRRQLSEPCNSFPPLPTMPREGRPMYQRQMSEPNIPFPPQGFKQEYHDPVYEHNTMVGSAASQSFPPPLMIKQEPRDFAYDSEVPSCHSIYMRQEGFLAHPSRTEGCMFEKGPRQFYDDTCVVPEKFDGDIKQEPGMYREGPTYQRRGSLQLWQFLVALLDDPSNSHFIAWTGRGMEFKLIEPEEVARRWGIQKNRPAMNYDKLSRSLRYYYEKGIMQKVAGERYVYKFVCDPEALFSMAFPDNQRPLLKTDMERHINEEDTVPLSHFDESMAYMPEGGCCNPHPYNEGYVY

Question: TTCCAC was tested. Which binding signal (ETV1) did it give?
Answer: 1.38 fold enrichment (6-mer frequency, TF over GST control)

Question: What about the binding signal (ERF) of the same sequence?
Answer: 1.38 fold enrichment (6-mer frequency, TF over GST control)

Question: What about the binding signal (ETV3L) of the same sequence?
Answer: 1.54 fold enrichment (6-mer frequency, TF over GST control)

Question: What about the binding signal (ETS2) of the same sequence?
Answer: 1.44 fold enrichment (6-mer frequency, TF over GST control)

Question: What about the binding signal (SPDEF) of the same sequence?
Answer: 1.36 fold enrichment (6-mer frequency, TF over GST control)

Question: What about the binding signal (ETV7) of the same sequence?
Answer: 1.31 fold enrichment (6-mer frequency, TF over GST control)

Question: What about the binding signal (ELF5) of the same sequence?
Answer: 1.51 fold enrichment (6-mer frequency, TF over GST control)

Question: What about the binding signal (ETV3) of the same sequence?
Answer: 1.46 fold enrichment (6-mer frequency, TF over GST control)

Question: What about the binding signal (ETV6) of the same sequence?
Answer: 1.47 fold enrichment (6-mer frequency, TF over GST control)
